For eight compounds, z-score and composite z-score results are on record in PubChem BioAssay.

Assay [1] is described as follows: E. coli DRC41 culture turbidity changes, primary screen, E. coli filamentation inducer project, strain DRC41, OD650, 48 h (AID 1152).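 Also: E. coli MC1000 strain DRC41 lacking acrAB efflux pump and sulA.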 The note with it: E. coli DRC41 (acrAB sulA), higher = more signal, called active from +8 up or from −8 down.
Assay [2] can be described thus: small-molecule binders of probe aLefty1, primary screen, biochemical, small-molecule microarray, 635/667 nm fluorescence (AID 1153).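 Also: score merges spot fluorescence with signal-to-noise ratio from the scanned slide images.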 Particulars: higher = more signal.
The nature of assay [3]: PSAC antagonists in infected red cells, primary screen, cell-based, P. falciparum Indochina, OD700, 1 h (AID 1154). The note with it: P. falciparum Indochina infected RBC osmotic lysis, higher = more signal, called active from +8 up or from −8 down.
Assay [4] is described as follows: PSAC antagonists in infected red cells, primary screen, cell-based, P. falciparum Indochina, OD700, 2 h (AID 1155).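 Also: lysis reports solute entry through the parasite surface anion channel PSAC; channel blockers reduce lysis of infected cells.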 Particulars: P. falciparum Indochina infected erythrocytes, osmotic lysis OD700; higher = more signal, called active from +8 up or from −8 down.
Assay [5] can be described thus: osmotic lysis modulators in infected erythrocytes, primary screen, PSAC antagonist project, cell-based, P. falciparum Indochina, OD700, 3 h (AID 1156). The note with it: higher = more signal, called active from +8 up or from −8 down.
Assay [6] can be described thus: PSAC antagonists in infected red cells, primary screen, cell-based, P. falciparum Indochina, OD700, 18 h (AID 1157). The note with it: P. falciparum Indochina infected erythrocytes, osmotic lysis OD700, 18 h; higher = more signal, called active from +8 up or from −8 down.
Assay [7] can be described thus: modulators of S6 phosphorylation in cells, primary screen, cell-based, A549, cytoblot, luminescence, serum-stimulated (AID 1158).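 Also: serum-stimulated A549 lung adenocarcinoma cells; signal is phosphorylated S6 detected by cytoblot immunostaining with HRP secondary.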 Particulars: A549 phospho-S6 cytoblot, 5 h, higher = more signal.
Assay [8] addresses NADPH oxidase 2 (Homo sapiens) (UniProt P04839). The experiment in a line: NOX2-dependent H2O2 signal modulators, primary screen, NOX inhibitor project, cell-based, HEK293-NOX2, PMA-stimulated, Amplex Red fluorescence (AID 1159). Also: test concentration not given here. Particulars: 45 min, higher = more signal, called active from +8 up or from −8 down.
Assay [9] addresses NADPH oxidase 4 (Homo sapiens) (UniProt Q9NPH5). The experiment in a line: NOX4-dependent H2O2 signal modulators, primary screen, NOX inhibitor project, cell-based, HEK293-NOX4, tetracycline-induced, Amplex Red fluorescence (AID 1160). Particulars: 45 min, higher = more signal, called active from +8 up or from −8 down.
The target in assay [10] is NADPH oxidase 5 (Homo sapiens) (UniProt Q96PH1). The experiment in a line: NOX5-dependent H2O2 signal modulators, primary screen, NOX inhibitor project, cell-based, HEK293-NOX5, Amplex Red fluorescence (AID 1161). The note with it: HEK293-NOX5, ionomycin, 45 min, higher = more signal.
NADPH oxidase 5 (Homo sapiens), sequence (Q96PH1 whole entry, looked up): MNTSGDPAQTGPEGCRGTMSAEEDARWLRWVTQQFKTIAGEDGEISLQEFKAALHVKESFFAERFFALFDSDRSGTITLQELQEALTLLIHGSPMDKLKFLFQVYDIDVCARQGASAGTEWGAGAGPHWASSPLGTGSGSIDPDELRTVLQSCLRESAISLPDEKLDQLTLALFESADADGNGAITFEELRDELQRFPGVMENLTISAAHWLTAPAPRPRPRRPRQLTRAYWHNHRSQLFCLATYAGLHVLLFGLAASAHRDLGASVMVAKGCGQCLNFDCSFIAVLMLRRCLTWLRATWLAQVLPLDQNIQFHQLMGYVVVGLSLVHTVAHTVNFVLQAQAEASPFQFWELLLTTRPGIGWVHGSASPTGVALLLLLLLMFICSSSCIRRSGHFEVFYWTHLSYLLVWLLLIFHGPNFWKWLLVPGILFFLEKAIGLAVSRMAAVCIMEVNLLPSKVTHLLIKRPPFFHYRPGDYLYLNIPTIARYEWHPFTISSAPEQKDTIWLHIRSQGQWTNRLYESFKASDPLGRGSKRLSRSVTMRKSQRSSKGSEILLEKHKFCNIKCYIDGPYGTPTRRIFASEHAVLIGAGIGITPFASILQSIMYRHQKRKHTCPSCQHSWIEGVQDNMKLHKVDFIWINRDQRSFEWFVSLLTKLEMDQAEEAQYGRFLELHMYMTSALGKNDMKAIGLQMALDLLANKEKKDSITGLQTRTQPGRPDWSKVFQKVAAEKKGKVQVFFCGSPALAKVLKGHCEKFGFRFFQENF
The nature of assay [11]: A549 cell viability effects, profiling panel, calcein-AM fluorescence, 48 h, basal (AID 1162). Also: test concentration not given here. Particulars: higher = more signal.
The nature of assay [12]: adipocyte viability effects, profiling panel, cell-based, 3T3-L1 adipocytes, calcein-AM fluorescence, 48 h, basal (AID 1163). Also: test concentration not given here. Particulars: 3T3-L1 adipocytes viability, higher = more signal.
Assay [13] can be described thus: HepG2 cell viability effects, profiling panel, calcein-AM fluorescence, 48 h, basal (AID 1164). Also: test concentration not given here. Particulars: higher = more signal.
Assay [14] in a line: MM1S cell viability effects, profiling panel, calcein-AM fluorescence, 48 h, basal (AID 1165).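 Also: viability of MM1S multiple myeloma cells under basal unstimulated conditions; test concentration not given here.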 The note with it: higher = more signal.
Assay [15] is described as follows: basal RPMI8226 viability, no added stimulus, profiling panel, cell-based, calcein-AM fluorescence, 48 h, PK04 Diversity Set (AID 1166).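 Also: cells grown under basal conditions without added stimulus; test concentration not given here.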 The note with it: RPMI8226 myeloma viability, higher = more signal.
Assay [16] can be described thus: basal HepG2 mitochondrial membrane potential changes, profiling panel, cell-based, JC-1 fluorescence, 24 h, 100 nL compound (AID 1167). Also: test concentration not given here. Particulars: higher = more signal.
Assay [17] is described as follows: basal 3T3-L1 adipocyte mitochondrial potential changes, profiling panel, cell-based, JC-1 fluorescence, 3T3-L1 adipocytes, 24 h, 100 nL compound (AID 1168). Also: test concentration not given here. Particulars: JC-1 mitochondrial fluorescence, higher = more signal, called active from +8 up or from −8 down.
Assay [18] can be described thus: basal RPMI8226 mitochondrial membrane potential changes, profiling panel, cell-based, JC-1 fluorescence, 24 h, 100 nL compound (AID 1169). Also: test concentration not given here. Particulars: RPMI8226 myeloma, JC-1 mitochondrial potential fluorescence, higher = more signal.
Assay [19] in a line: basal MM1S mitochondrial membrane potential changes, profiling panel, cell-based, JC-1 fluorescence, 24 h, 100 nL compound (AID 1170). Also: test concentration not given here. Particulars: higher = more signal.
Assay [20] is described as follows: A549 lung cancer cell viability effects, profiling panel, resazurin fluorescence, 24 h, PK04 Diversity Set (AID 1171). Also: test concentration not given here. The note with it: higher = more signal, called active from +8 up or from −8 down.

Structures are written as SMILES. Activity calls are given as the source filed them.

NADPH oxidase 2 (Homo sapiens), sequence (P04839 whole entry, looked up): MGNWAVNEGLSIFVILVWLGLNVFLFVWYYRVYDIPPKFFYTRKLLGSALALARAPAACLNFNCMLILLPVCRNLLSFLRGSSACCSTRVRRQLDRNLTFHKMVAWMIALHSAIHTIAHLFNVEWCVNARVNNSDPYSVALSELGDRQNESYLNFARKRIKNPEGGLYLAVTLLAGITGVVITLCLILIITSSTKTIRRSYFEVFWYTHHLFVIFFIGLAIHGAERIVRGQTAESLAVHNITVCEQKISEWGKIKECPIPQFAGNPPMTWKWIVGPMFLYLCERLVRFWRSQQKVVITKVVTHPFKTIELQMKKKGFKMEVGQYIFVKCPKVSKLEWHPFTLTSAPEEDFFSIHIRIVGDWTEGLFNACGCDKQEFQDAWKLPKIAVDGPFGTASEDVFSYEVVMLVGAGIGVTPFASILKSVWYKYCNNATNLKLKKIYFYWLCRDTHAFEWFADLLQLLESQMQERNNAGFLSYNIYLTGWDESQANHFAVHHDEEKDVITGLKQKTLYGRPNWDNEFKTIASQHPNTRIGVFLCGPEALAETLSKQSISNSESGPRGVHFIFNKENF
NADPH oxidase 4 (Homo sapiens), sequence (Q9NPH5 whole entry, looked up): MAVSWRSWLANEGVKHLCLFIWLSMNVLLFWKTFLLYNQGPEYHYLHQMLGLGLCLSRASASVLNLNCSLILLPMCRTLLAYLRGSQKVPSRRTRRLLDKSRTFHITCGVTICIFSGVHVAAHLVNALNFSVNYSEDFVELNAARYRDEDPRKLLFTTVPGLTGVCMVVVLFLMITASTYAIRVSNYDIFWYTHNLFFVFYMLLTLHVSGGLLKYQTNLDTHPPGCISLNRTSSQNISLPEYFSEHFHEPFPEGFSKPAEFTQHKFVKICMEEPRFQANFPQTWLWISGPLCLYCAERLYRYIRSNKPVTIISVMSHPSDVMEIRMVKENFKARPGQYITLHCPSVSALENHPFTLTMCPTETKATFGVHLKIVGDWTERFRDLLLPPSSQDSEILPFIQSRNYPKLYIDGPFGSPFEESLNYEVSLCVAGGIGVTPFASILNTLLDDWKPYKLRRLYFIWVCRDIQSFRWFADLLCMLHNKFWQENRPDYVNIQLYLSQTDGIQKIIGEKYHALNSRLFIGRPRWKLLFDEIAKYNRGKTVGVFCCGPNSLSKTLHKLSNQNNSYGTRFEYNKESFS

For `COC(=O)[C@@]1(Cc2ccc(OC)cc2)[C@H]2c3cc(C(=O)N4CCCC4)n(CCc4ccc(OC)c(Br)c4)c3C[C@H]2CN1C(=O)c1ccccc1`, the z-score in [1] was -0.536 (inactive); in assay [3], 2.64 (inactive); in assay [4] it was 0.809 (inactive); in assay [5], -0.0758 (inactive); in assay [6], 0.568 (inactive); in [7] it was 0.348. Further, the z-score in assay [8] was 0.798 (inactive); in assay [9], 0.0418 (inactive); in [10], -0.759; in assay [11], -0.572; in [12], -0.3; in assay [13], 0.347. Further, the z-score in assay [14] is -0.245; in assay [15], -1.51; in [16], 2.24; in [17] it was -0.641 (inactive); in [18] it was -0.767; in assay [19] it was -0.569. Further, the z-score in [20] is 0.568 (inactive). In [2], this compound yielded a composite z-score of 0.291.
With `Cc1ccc(S[C@]2(C(=O)NCC(F)(F)F)CC(=O)N(C3CCCCC3)[C@@H]2c2ccc(CO)cc2)cc1`, the z-score in assay [1] is 0.344 (inactive); in assay [3], 1.58 (inactive); in assay [4], 0.525 (inactive); in assay [5] it was 0.621 (inactive); in assay [6], 0.157 (inactive); in [7], -0.14. Also, the z-score was -0.941 (inactive) in [8]; 0.03 (inactive) in assay [9]; 0.192 in [10]; 0.815 in assay [11]; 0.132 in assay [12]; 0.844 in [13]. Also, the z-score was -1.03 in [14]; -0.758 in assay [15]; 1.11 in assay [16]; 0.466 (inactive) in assay [17]; 0.0558 in assay [18]; -0.42 in assay [19]. For the same compound, the z-score in [20] was -0.0508 (inactive). In [2], this compound displayed a composite z-score of 0.123.
`C=CCC(OC(C)=O)[C@@H]1[C@@H](N(Cc2cccc3ccccc23)C(=O)c2ccc(-c3ccccc3)cc2)c2cc(OCCCO)ccc2N1C(=O)c1ccc2ccccc2n1` (stereo not given in full): the z-score in assay [1] is -0.688 (inactive); in [3], 0.0025 (inactive); in [4] it was -0.232 (inactive); in assay [5], -0.44 (inactive); in assay [6] it was -0.0821 (inactive); in assay [7], 1.14. The z-score in assay [8] was -0.0242 (inactive); in assay [9] it was 1.04 (inactive); in assay [10], 1.48; in [11] it was -0.421; in assay [12], 0.587; in [13], 0.589. Also, the z-score in assay [14] is -0.848; in assay [15] it was -0.842; in [16], 1.08; in assay [17] it was -0.12 (inactive); in [18], 0.61; in assay [19], -0.0192. Also, the z-score in assay [20] is 0.701 (inactive). The composite z-score in [2] came to 0.123.
Turning to `CCc1cccc(NC(=O)O[C@H]2[C@H](OC(=O)Nc3ccc4c(c3)OCO4)[C@H](OC(=O)Nc3ccc4c(c3)OCO4)[C@@H](OC)O[C@@H]2CO)c1`, the z-score in [1] was -0.128 (inactive); in [3] it was 18.2 (active); in assay [4] it was 2.63 (inactive); in [5], 1.73 (inactive); in assay [6], 1.18 (inactive); in assay [7], 0.921. Also, the z-score is -3.43 (inactive) in [8]; -1.11 (inactive) in assay [9]; -1.65 in assay [10]; -1.45 in [11]; 1.16 in assay [12]; -1.35 in [13]. The z-score in assay [14] is -2.42; in assay [15] it was -2.17; in assay [16] it was -1.56; in [17] it was 0.248 (inactive); in assay [18], -1.15; in [19] it was -1.18. Besides, the z-score in assay [20] was -2.33 (inactive). This compound showed a composite z-score in [2] of 0.349.
For `COCCOC(=O)N1C(=O)[C@@]2(c3cc(C#CC4=CCCCC4)ccc31)[C@H](c1ccccc1OCCO)N1[C@H](c3ccccc3)[C@H](c3ccccc3)OC(=O)[C@H]1[C@@H]2C(N)=O`, the z-score in assay [1] is 1.97 (inactive); in assay [3], 2.66 (inactive); in assay [4] it was 0.298 (inactive); in assay [5] it was -0.714 (inactive); in assay [6] it was -0.0482 (inactive); in assay [7], 2.22. Further, the z-score was 1.77 (inactive) in assay [8]; 0.548 (inactive) in assay [9]; -0.172 in assay [10]; -1.13 in assay [11]; 2.16 in assay [12]; -2.29 in assay [13]. Besides, the z-score in assay [14] is -3.11; in assay [15], -4.02; in assay [16], -0.985; in assay [17], 0.686 (inactive); in assay [18], -0.96; in [19] it was -1.85. In addition, in [20], the z-score was -1.35 (inactive). In addition, the composite z-score in [2] was -0.0611.
Take `C=CCC(OC(C)=O)[C@@H]1[C@@H](N(Cc2cc3ccccc3o2)C(=O)c2ccc(-c3ccccc3)cc2)c2cc(OCCCO)ccc2N1C(=O)c1ccc2ccccc2n1` (stereo not given in full): the z-score is 0.803 (inactive) in [1]; 1.01 (inactive) in assay [3]; 0.698 (inactive) in [4]; -0.44 (inactive) in assay [5]; 0.655 (inactive) in assay [6]; -0.113 in [7]. Besides, the z-score in [8] was 1.88 (inactive); in assay [9] it was -0.895 (inactive); in [10], 1.66; in assay [11], 0.704; in assay [12], 0.242; in assay [13] it was 1.43. Also, the z-score is 0.479 in [14]; -0.11 in [15]; 2.66 in assay [16]; 0.229 (inactive) in [17]; -0.202 in [18]; 1.32 in assay [19]. For the same compound, in assay [20], the z-score is 0.967 (inactive). In addition, the composite z-score in assay [2] is -0.0534.
As for `C=CCC(OC(C)=O)[C@@H]1[C@@H](N(Cc2ccc(-c3cccc(C(F)(F)F)c3)o2)C(=O)c2cccc3ccccc23)c2cc(OCCCO)ccc2N1C(=O)c1ccc2ccccc2n1` (stereo not given in full), the z-score in assay [1] is -0.855 (inactive); in assay [3] it was 0.706 (inactive); in assay [4], -0.342 (inactive); in [5], 1.32 (inactive); in [6], 0.139 (inactive); in [7], 0.2. Further, the z-score in assay [8] is -3.37 (inactive); in assay [9], -1.17 (inactive); in assay [10], -0.606; in [11], -0.16; in assay [12] it was 0.953; in assay [13], -0.0619. Further, the z-score was -0.142 in assay [14]; -2.18 in [15]; 2.43 in assay [16]; -0.637 (inactive) in assay [17]; 0.307 in assay [18]; 0.582 in assay [19]. For the same compound, in assay [20], the z-score was -0.871 (inactive). Further, in assay [2], the composite z-score was 0.007.
`O=C1O[C@@H](c2ccccc2)[C@@H](c2ccccc2)N2[C@@H](c3ccc(OCCO)cc3)[C@]3(C(=O)Nc4ccc(C#CCCO)cc43)[C@@H](C(=O)Nc3nc4ccccc4s3)[C@H]12`: the z-score in assay [1] is 2.3 (inactive); in [3] it was 1.01 (inactive); in [4] it was -0.0042 (inactive); in assay [5] it was -1.53 (inactive); in [6] it was -1.15 (inactive); in assay [7], 0.922. Besides, the z-score in assay [8] was 0.762 (inactive); in assay [9], 0.868 (inactive); in assay [10], 1.52; in assay [11], 0.0652; in [12], 0.794; in assay [13], -0.354. Further, the z-score in [14] was -0.267; in assay [15], -0.0767; in assay [16], -3.09; in [17], 1.57 (inactive); in assay [18], -1.06; in [19], -1.49. For the same compound, the z-score in [20] is 1.58 (inactive). This compound also showed a composite z-score in assay [2] of 0.573.
